# Measurements: PubChem BioAssay (NCATS)
# Values joined by “and” are separate entries in the source; they are usually repeats but may differ in a detail not shown here. Identical values can stand only once. Records with an inconclusive call do not appear. Where a call stands in place of a potency, no number is given. Some structures have more than one record in an assay (separate samples or runs), and their calls can disagree. Active and inactive are the calls of the source. Calls follow the shape of the dose curve; as a rule, active = well fitted curve in the direction sought with a large enough effect; inconclusive = small, poorly fitted or top-dose-only effect, or another doubt; inactive = no such curve, though single readings can be large; an effect the other way counts as inactive or inconclusive.
# Legend:
# [1] = test system: CRL-7250; test: Cytotoxic Profiling of Annotated Libraries Using Quantitative High-Throughput Screening (AID 1296008); settings: Five cell lines viability, CellTiter-Glo ATP luminescence, 48-72 h; max response: stronger effect = lower value; also: nearly all actives have a fitted effect of over 60% in size; also: potency is read from the fitted curve at half-maximal effect
# How it was run: (§1)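 Compounds were pin-transferred onto cells and incubated 48 or 72 hr at 37 degree Celsius, 95% humidity. CellTiter-Glo was added, plates sat 10 min at room temperature, then ATP-coupled luminescence was imaged as the viability read-out.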
# [2] = test system: HEK293; test: as above; settings: Five cell lines viability, CellTiter-Glo ATP luminescence, 48-72 h; max response: stronger effect = lower value
# How it was run: as §1
# [3] = test system: HaCat; test: as above; settings: Five cell lines viability, CellTiter-Glo ATP luminescence, 48-72 h; max response: stronger effect = lower value
# How it was run: as §1
# [4] = test system: KB-3-1; test: as above; settings: Five cell lines viability, CellTiter-Glo ATP luminescence, 48-72 h; max response: stronger effect = lower value
# How it was run: as §1
# [5] = test system: NIH3T3; test: as above; settings: Five cell lines viability, CellTiter-Glo ATP luminescence, 48-72 h; max response: stronger effect = lower value
# How it was run: as §1
# [6] = test system: HACAT; test: qHTS assay to identify novel small-molecules to repurpose for Merkel cell carcinoma treatment (AID 1296009); settings: MCC and control cell lines, CellTiter-Glo viability, 72 h; at 44.8 µM (top of the series) unless noted; also: nearly all actives have a fitted effect of over 60% in size; also: potency is read from the fitted curve at half-maximal effect
# How it was run: (§2)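 qHTS format: cells treated with library compounds in DMSO across 8 (NPC) or 11 (MIPE) concentrations. Readout after 72 hr at 37 degree celsius was CellTiter-Glo luminescence.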
# [7] = test system: MCC-13; test: as above; settings: MCC and control cell lines, CellTiter-Glo viability, 72 h; series mostly up to 46 µM
# How it was run: as §2
# [8] = test system: MCC-26; test: as above; settings: MCC and control cell lines, CellTiter-Glo viability, 72 h; series mostly up to 46 µM
# How it was run: as §2
# [9] = test system: MKL-1; test: as above; settings: MCC and control cell lines, CellTiter-Glo viability, 72 h; series mostly up to 46 µM
# How it was run: as §2
# [10] = test system: MKL-2; test: as above; settings: MCC and control cell lines, CellTiter-Glo viability, 72 h; series mostly up to 46 µM
# How it was run: as §2
# [11] = test system: NIH3T3; test: as above; settings: MCC and control cell lines, CellTiter-Glo viability, 72 h; at 44.8 µM (top of the series) unless noted
# How it was run: as §2
# [12] = test system: UISO; test: as above; settings: MCC and control cell lines, CellTiter-Glo viability, 72 h; series mostly up to 46 µM
# How it was run: as §2
# [13] = test system: WaGa; test: as above; settings: MCC and control cell lines, CellTiter-Glo viability, 72 h; series mostly up to 46 µM
# How it was run: as §2
# [14] = test system: C33A; test: Primary qHTS to identify gynecologic anti-cancer compounds using libraries of approved drugs and bioactive compounds (AID 1345084); settings: Gynecologic cancer cell panel viability, ATPlite luminescence, 48 h; series mostly up to 57.5 µM; also: nearly all actives have a fitted effect of over 55% in size
# How it was run: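 Five-point cytotoxicity, 48 h drug exposure at 37 C, 5% CO2, on cells seeded 16 h beforehand. ATP content read by ATPlite luminescence.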
# [15] = test system: SC27B; test: qHTS profiling for inhibitors of Plasmodium falciparum proliferation (AID 504749); also: nearly all actives have a fitted effect of over 60% in size; settings: P. falciparum in erythrocytes, SYBR Green DNA, 72 h; series mostly up to 28.7 µM
# How it was run: (§3)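 Parasite proliferation within erythrocytes, 72 h exposure. Endpoint: SYBR Green I fluorescence after overnight lysis at room temperature. Controls: 0.29 uM artemisinin, DMSO.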
# [16] = test system: TAB109; test: as above; settings: P. falciparum in erythrocytes, SYBR Green DNA, 72 h; series mostly up to 28.7 µM
# How it was run: as §3
# [17] = test system: TAB113; test: as above; settings: P. falciparum in erythrocytes, SYBR Green DNA, 72 h; series mostly up to 28.7 µM
# How it was run: as §3
# [18] = test system: TAB165; test: as above; settings: P. falciparum in erythrocytes, SYBR Green DNA, 72 h; series mostly up to 28.7 µM
# How it was run: as §3
# [19] = test system: W2; test: as above; settings: P. falciparum in erythrocytes, SYBR Green DNA, 72 h; series mostly up to 28.7 µM
# How it was run: as §3
smiles,measurement,setting,value
O=C(Nc1ccc(F)c(C(F)(F)F)c1)Nc1nnc(-c2ccncc2)s1,max response,[1],2.14% (inactive)
same,max response,[2],-22.6% (inactive) and -26.4% (inactive)
same,max response,[3],2.71% (inactive)
same,outcome,[3],inactive
same,max response,[4],-7.12% (inactive) and -14.7% (inactive)
same,max response,[5],-1.83% (inactive)
same,outcome,[5],inactive
same,outcome,[6],inactive
same,Potency,[7],inactive
same,Potency,[8],inactive
same,Potency,[9],inactive
same,Potency,[10],inactive
same,outcome,[11],inactive
same,Potency,[12],inactive
same,Potency,[13],inactive
same,Potency,[14],inactive
CCOc1cc(C=C2C(=O)N(c3ccccc3)N=C2C)cc(Cl)c1OCC(=O)OC,max response,[1],3.6% (inactive)
same,max response,[2],0.832% (inactive)
same,outcome,[3],inactive
same,max response,[4],4.4% (inactive)
same,max response,[5],-3.61% (inactive)
same,outcome,[6],inactive
same,Potency,[7],inactive
same,Potency,[8],inactive
same,Potency,[9],inactive
same,Potency,[10],inactive
same,Potency,[12],inactive
same,Potency,[13],inactive
CCN(c1ccccc1)c1cc(NC)[n+](C)c(C)n1,max response,[1],-1.6% (inactive)
same,max response,[2],1.35% (inactive)
same,outcome,[3],inactive
same,max response,[4],7.88% (inactive)
same,max response,[5],-7.55% (inactive)
same,outcome,[6],inactive
same,Potency,[7],inactive
same,Potency,[8],inactive
same,Potency,[9],inactive
same,Potency,[10],inactive
same,Potency,[12],inactive
same,Potency,[13],inactive
Cc1cc(SCc2sc(-c3ccc(C(F)(F)F)cc3)nc2C)ccc1OCC(=O)O,max response,[1],-3.25% (inactive)
same,max response,[2],3.06% (inactive) and 3.28% (inactive)
same,max response,[3],-0.39% (inactive) and 1.93% (inactive)
same,max response,[4],0.144% (inactive)
same,outcome,[4],inactive
same,outcome,[5],inactive
same,Potency,[7],inactive
same,Potency,[8],inactive
same,Potency,[9],inactive
same,Potency,[10],inactive
same,outcome,[11],inactive
same,Potency,[12],inactive
same,Potency,[13],inactive
CC(C)(Sc1ccc(CCN(CCCCC2CCCCC2)C(=O)NC2CCCCC2)cc1)C(=O)O,max response,[1],-21.5% (inactive) and -0.943% (inactive)
same,max response,[2],4.49% (inactive)
same,max response,[3],-19.6% (inactive) and 1.18% (inactive)
same,max response,[4],5.99% (inactive)
same,outcome,[4],inactive
same,max response,[5],-1.54% (inactive) and 3.22% (inactive)
same,Potency,[7],inactive
same,Potency,[8],inactive
same,Potency,[12],inactive
same,Potency,[14],inactive
O=c1[nH]c(-c2ccc(C(F)(F)F)cc2)nc2c1CSCC2,max response,[1],-16.3% (inactive)
same,max response,[2],1.09% (inactive)
same,max response,[3],-17.6% (inactive) and -9.05% (inactive)
same,max response,[4],9.93% (inactive)
same,outcome,[4],inactive
same,max response,[5],-7.54% (inactive)
same,Potency,[7],inactive
same,Potency,[8],inactive
same,Potency,[9],inactive
same,Potency,[10],inactive
same,Potency,[13],inactive
CNC(=O)c1ccc(C)c(-n2c(C)cc(OCc3ccc(F)cc3F)c(Br)c2=O)c1,max response,[1],-9.42% (inactive)
same,Potency,[2],11.6 µM (active)
same,max response,[3],-14.3% (inactive)
same,outcome,[3],inactive
same,max response,[4],-4.9% (inactive)
same,max response,[5],2.56% (inactive)
same,outcome,[5],inactive
same,outcome,[6],inactive
same,Potency,[7],inactive
same,Potency,[8],inactive
same,Potency,[9],inactive
same,outcome,[11],inactive
same,Potency,[14],inactive
NCCCC(N)(C(=O)O)C(F)F (stereo not given),Potency,[15],inactive
same,Potency,[16],inactive
same,Potency,[17],inactive
same,Potency,[18],inactive
same,Potency,[19],inactive
same,max response,[1],-1.33% (inactive) and -4.78% (inactive)
same,max response,[2],-1.85% (inactive) and -25.2% (inactive)
same,max response,[3],-8.41% (inactive)
same,outcome,[3],inactive
same,max response,[4],-4.94% (inactive) and 7.79% (inactive)
same,max response,[5],-17.4% (inactive)
same,outcome,[6],inactive
same,Potency,[7],inactive
same,Potency,[8],inactive
same,Potency,[9],inactive
same,Potency,[10],inactive
same,Potency,[12],inactive
same,Potency,[13],inactive
same,Potency,[14],inactive
COc1cc2c(cc1OC)CN(CCc1ccc(NC(=O)c3cccc4c(=O)c5cccc(OC)c5[nH]c34)cc1)CC2,max response,[1],0.448% (inactive) and -2.79% (inactive)
same,Potency,[2],11.8 µM (active) and 7.31 µM (active)
same,outcome,[3],inactive
same,max response,[4],4.69% (inactive) and -0.508% (inactive)
same,max response,[5],3.98% (inactive)
same,outcome,[5],inactive
same,outcome,[6],inactive
same,Potency,[7],inactive
same,Potency,[8],inactive
same,Potency,[9],inactive
same,Potency,[10],16.6 µM (active)
same,outcome,[11],inactive
same,Potency,[14],inactive
C[C@]12CC[C@H](O)CC1=CC[C@@H]1[C@H]2CC[C@]2(C)C(c3cccnc3)=CC[C@H]12,outcome,[1],inactive
same,max response,[2],-4.02% (inactive)
same,outcome,[3],inactive
same,max response,[4],-14.4% (inactive)
same,max response,[5],0.502% (inactive)
same,outcome,[6],inactive [at 17.4 µM]
same,Potency,[7],inactive
same,Potency,[8],inactive
same,Potency,[9],inactive
same,Potency,[10],inactive
same,Potency,[12],inactive
same,Potency,[13],inactive
CC(C)(C)NCC(O)c1ccc(O)c(CO)c1 (stereo not given),max response,[1],-2.87% (inactive) and 2.98% (inactive)
same,max response,[2],-5.93% (inactive) and 0.072% (inactive)
same,outcome,[3],inactive
same,max response,[4],-0.699% (inactive)
same,outcome,[5],inactive
same,outcome,[6],inactive
same,Potency,[7],inactive
same,Potency,[8],inactive
same,Potency,[9],inactive
same,Potency,[10],inactive
same,outcome,[11],inactive
same,Potency,[12],inactive
same,Potency,[13],inactive
same,Potency,[14],inactive
CS(=O)(=O)Oc1ccc2c(NC(N)=O)c(C(=O)c3ccc(Cl)cc3Cl)oc2c1,outcome,[1],inactive
same,max response,[2],3.62% (inactive)
same,outcome,[3],inactive
same,max response,[4],0.867% (inactive)
same,max response,[5],-0.156% (inactive)
same,outcome,[6],inactive
same,Potency,[7],inactive
same,Potency,[8],inactive
same,Potency,[9],8.33 µM (active)
same,Potency,[10],2.96 µM (active)
same,Potency,[12],inactive
same,Potency,[13],0.833 µM (active)
NCCc1ccc(O)c(O)c1,Potency,[15],inactive
same,Potency,[16],inactive
same,Potency,[17],inactive
same,Potency,[18],inactive
same,max response,[1],1.67% (inactive) and -14% (inactive)
same,max response,[2],-42.9% (inactive)
same,max response,[3],2.7% (inactive)
same,outcome,[3],inactive
same,max response,[4],-3.12% (inactive) and 0.713% (inactive)
same,max response,[5],2.44% (inactive) and -9.95% (inactive)
same,outcome,[6],inactive
same,Potency,[7],inactive and 5.31 µM (active)
same,Potency,[8],inactive
same,Potency,[9],inactive and 23.7 µM (active)
same,Potency,[10],18.7 µM (active) and inactive
same,Potency,[12],inactive and 18.8 µM (active)
same,Potency,[13],11.9 µM (active)
same,Potency,[14],inactive
